# Reference: PubChem BioAssay (NCI)
# About 83,000 compounds went through this panel and 20% of them were active in at least one assay; those are over-represented in the sample as a whole.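 Values shown are percent growth following 48 h exposure of cells in 96-well plates to a single concentration of compound; below 10 was considered active.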 Active and inactive are the calls of the source.
# Test system: HT29 colon
# Test: NCI-60 one-dose screen, 48 h (100 = growth as untreated, 0 = no growth, -100 = all killed)
# Conditions: 10 µM
row,Compound,growth
1,CSc1cc(SC)ncn1,97.3% (inactive)
2,CCOC(=O)CNC(=O)CCCCSc1ncnc2nc[nH]c12,103% (inactive)
3,COc1ccc(OC)c(/C=C/c2nc(SCc3ccccc3)n(-c3ccc(Cl)cc3)n2)c1,63.1% (inactive)
4,c1ccc(C(NC2CC3CCC2C3)c2ccccc2)cc1 (stereo not drawn),85.8% (inactive)
5,CN1CCC2(CC1)NC(=O)c1c(c3ccc(Cl)c(Cl)c3n1C)C2C#N (stereo not drawn),44.8% (inactive)
6,O=[N+]([O-])c1cccc(N=Cc2ccc3c(c2)OCO3)c1,105% (inactive)
7,Nc1cc2c(cc1Cl)-c1ccc([N+](=O)[O-])cc1/C2=N\O,82.5% (inactive)
8,COc1ccc(OC)c2c1C(=O)CC2C (stereo not drawn),108% (inactive)
9,N#CSCC1CC(O)(c2ccccc2)CC(c2ccc(Cl)cc2)O1 (stereo not drawn),3.59% (active)
10,CCOC(=O)C1CCc2c(ccc3ccccc23)N1CCC#N (stereo not drawn),100% (inactive)
11,Fc1ccc(-c2nnc(-c3c(-c4ccc(F)cc4)nc4ccccn34)o2)cc1,79.2% (inactive)
12,O=C1/C(=C/c2ccc(Cl)cc2)SC(=Nc2ccc(Cl)cc2)N1Cc1nc2ccccc2[nH]1,97% (inactive)
13,CO/N=C(/C(=O)NC1C(=O)N2C(C(=O)O)=C(COC(N)=O)CSC12)c1ccco1 (stereo not drawn),111% (inactive)
14,COc1ccc(C2CC(c3ccc(N(C)C)cc3)=NN2c2ccc(S(N)(=O)=O)cc2)cc1 (stereo not drawn),29.6% (inactive)
15,CN(C)CCNC(=O)c1cccn2c(=O)c3cc4ccccc4cc3nc12,-60.7% (active)
16,Oc1[nH]c2ccc(Cl)cc2c1/C=c1/ccc2c(c1)N=C(c1cccs1)N=2,43.8% (inactive)
17,Nc1ccc2c(c1)Cc1cc(N)c(Br)cc1-2,107% (inactive)
18,Cc1ccc(Nc2nnc(-c3cc(-c4ccncc4)n(-c4ccccc4)n3)s2)cc1,36.9% (inactive)
19,O=C(N/N=C\c1cc(Cl)ccc1[N+](=O)[O-])c1ccco1,107% (inactive)
20,COc1ccc2c(c1)sc1nc(-c3ccccc3)c(-c3ccsc3)n12,-5.75% (active)

row,Compound,growth
1,O=C(N/N=C/c1ccccc1O)C(O)(c1ccccc1)c1ccccc1,49.7% (inactive)
2,CCCCCCCCCCCCC1C/C=C\CCCC(=O)O1 (stereo not drawn),107% (inactive)
3,O=C(Nc1cccc(Br)c1)c1cc(=O)[nH]c2ccccc12,107% (inactive)
4,CC(C)=CCc1ccc(O)c(=O)cc1C(C)C,28.5% (inactive)
5,Cc1occc1-c1nnc(SCC(=O)c2ccc(NC(=O)CC(C)C)cc2)o1,113% (inactive)
6,CC(C)=NNc1ncnc2c1ncn2C1OC(CO)C(O)C1O (stereo not drawn),18.1% (inactive)
7,CCCCCCCCCCCCCC[n+]1ccc(C(N)=O)cc1,-28.2% (active)
8,COc1ccc(Cl)cc1C(=O)Nc1nc2ccc(Cl)cc2s1,109% (inactive)
9,O=C(CSSCC(=O)c1ccc(Cl)cc1)c1ccc(Cl)cc1,92.6% (inactive)
10,O=[P@@]1(c2ccccc2)O[C@H](COCc2ccccc2)[C@@H](OCc2ccccc2)[C@H](OCc2ccccc2)[C@H]1O,90.8% (inactive)
11,Nc1ncn([C@@H]2O[C@H](CO)[C@@H](O)[C@H]2O)c(=O)n1,19.9% (inactive)
12,CCCCOC(=O)Oc1ccc(C(=O)Oc2ccc(OCC)cc2)cc1,108% (inactive)
13,O=C1c2ccc3c4c(ccc(c24)C(=O)N1CCNCc1ccccc1)C(=O)N(CCNCc1ccccc1)C3=O,-16.5% (active)
14,CCn1cc(C(=O)O)c(=O)c2cnc(N3CCCC3)nc21,111% (inactive)
15,Cc1ccc(-c2nc(/C=C3/C(=O)N(C)c4ccc(F)cc43)c3ccccn23)cc1,112% (inactive)
16,COc1ccc(OC)c(/C=C/c2nc(SC)n(-c3ccc(Cl)cc3)n2)c1,90.3% (inactive)
17,COc1cccc(-c2cc(-c3cccc(NS(C)(=O)=O)c3)nc(N)c2C#N)c1O,12.6% (inactive)
18,CC1CN(Cc2ccccc2)C(=O)NC1=O (stereo not drawn),109% (inactive)
19,Cc1cn(C2CCCCO2)c(=O)nc1NO (stereo not drawn),110% (inactive)

# Test system: SNB-75 CNS
# Test: as above
# Conditions: 10 µM
row,Compound,growth
1,CSc1cc(SC)ncn1,94.2% (inactive)
2,CCOC(=O)CNC(=O)CCCCSc1ncnc2nc[nH]c12,95.3% (inactive)
3,COc1ccc(OC)c(/C=C/c2nc(SCc3ccccc3)n(-c3ccc(Cl)cc3)n2)c1,59.6% (inactive)
4,c1ccc(C(NC2CC3CCC2C3)c2ccccc2)cc1 (stereo not drawn),93.5% (inactive)
5,CN1CCC2(CC1)NC(=O)c1c(c3ccc(Cl)c(Cl)c3n1C)C2C#N (stereo not drawn),34.3% (inactive)
6,O=[N+]([O-])c1cccc(N=Cc2ccc3c(c2)OCO3)c1,96.7% (inactive)
7,Nc1cc2c(cc1Cl)-c1ccc([N+](=O)[O-])cc1/C2=N\O,66.6% (inactive)
8,COc1ccc(OC)c2c1C(=O)CC2C (stereo not drawn),93% (inactive)
9,N#CSCC1CC(O)(c2ccccc2)CC(c2ccc(Cl)cc2)O1 (stereo not drawn),49.2% (inactive)
10,CCOC(=O)C1CCc2c(ccc3ccccc23)N1CCC#N (stereo not drawn),74.2% (inactive)
11,Fc1ccc(-c2nnc(-c3c(-c4ccc(F)cc4)nc4ccccn34)o2)cc1,37.4% (inactive)
12,O=C1/C(=C/c2ccc(Cl)cc2)SC(=Nc2ccc(Cl)cc2)N1Cc1nc2ccccc2[nH]1,27.1% (inactive)
13,CO/N=C(/C(=O)NC1C(=O)N2C(C(=O)O)=C(COC(N)=O)CSC12)c1ccco1 (stereo not drawn),91.6% (inactive)
14,COc1ccc(C2CC(c3ccc(N(C)C)cc3)=NN2c2ccc(S(N)(=O)=O)cc2)cc1 (stereo not drawn),69.6% (inactive)
15,CN(C)CCNC(=O)c1cccn2c(=O)c3cc4ccccc4cc3nc12,-72.7% (active)
16,Oc1[nH]c2ccc(Cl)cc2c1/C=c1/ccc2c(c1)N=C(c1cccs1)N=2,6.31% (active)
17,Nc1ccc2c(c1)Cc1cc(N)c(Br)cc1-2,67.1% (inactive)
18,Cc1ccc(Nc2nnc(-c3cc(-c4ccncc4)n(-c4ccccc4)n3)s2)cc1,116% (inactive)
19,O=C(N/N=C\c1cc(Cl)ccc1[N+](=O)[O-])c1ccco1,96% (inactive)
20,COc1ccc2c(c1)sc1nc(-c3ccccc3)c(-c3ccsc3)n12,6.18% (active)

row,Compound,growth
1,O=C(N/N=C/c1ccccc1O)C(O)(c1ccccc1)c1ccccc1,68.8% (inactive)
2,CCCCCCCCCCCCC1C/C=C\CCCC(=O)O1 (stereo not drawn),102% (inactive)
3,O=C(Nc1cccc(Br)c1)c1cc(=O)[nH]c2ccccc12,70.6% (inactive)
4,CC(C)=CCc1ccc(O)c(=O)cc1C(C)C,12.7% (inactive)
5,Cc1occc1-c1nnc(SCC(=O)c2ccc(NC(=O)CC(C)C)cc2)o1,111% (inactive)
6,CC(C)=NNc1ncnc2c1ncn2C1OC(CO)C(O)C1O (stereo not drawn),32.1% (inactive)
7,CCCCCCCCCCCCCC[n+]1ccc(C(N)=O)cc1,-24.8% (active)
8,COc1ccc(Cl)cc1C(=O)Nc1nc2ccc(Cl)cc2s1,74.3% (inactive)
9,O=C(CSSCC(=O)c1ccc(Cl)cc1)c1ccc(Cl)cc1,62% (inactive)
10,O=[P@@]1(c2ccccc2)O[C@H](COCc2ccccc2)[C@@H](OCc2ccccc2)[C@H](OCc2ccccc2)[C@H]1O,-12.1% (active)
11,Nc1ncn([C@@H]2O[C@H](CO)[C@@H](O)[C@H]2O)c(=O)n1,20.3% (inactive)
12,CCCCOC(=O)Oc1ccc(C(=O)Oc2ccc(OCC)cc2)cc1,111% (inactive)
13,O=C1c2ccc3c4c(ccc(c24)C(=O)N1CCNCc1ccccc1)C(=O)N(CCNCc1ccccc1)C3=O,105% (inactive)
14,CCn1cc(C(=O)O)c(=O)c2cnc(N3CCCC3)nc21,88.1% (inactive)
15,Cc1ccc(-c2nc(/C=C3/C(=O)N(C)c4ccc(F)cc43)c3ccccn23)cc1,87.4% (inactive)
16,COc1ccc(OC)c(/C=C/c2nc(SC)n(-c3ccc(Cl)cc3)n2)c1,72.1% (inactive)
17,COc1cccc(-c2cc(-c3cccc(NS(C)(=O)=O)c3)nc(N)c2C#N)c1O,-16.4% (active)
18,CC1CN(Cc2ccccc2)C(=O)NC1=O (stereo not drawn),106% (inactive)
19,Cc1cn(C2CCCCO2)c(=O)nc1NO (stereo not drawn),99.3% (inactive)
